In the library only some 22% were active in any assay of this set; here they are far more common.
Shiga toxin inh = blocks Shiga toxin action in Vero cells | Vero cells, Shiga toxin protein synthesis inhibition reporter | 290,000 compounds, 9.2% hits | inhibition, % at 38.7 µM; in the data active = inhibition mostly above about 28%, no sharp cut-off; inactive = mostly below about 43%; note: 0% is about no effect
CHX counter = counter-screen for Shiga toxin inhibitors: cycloheximide protein synthesis inhibition. 300,000 compounds, 12% hits. max response, %. cell reporter, cycloheximide protein synthesis inhibition counterscreen. AID 2314; in the data active = max response mostly above about 13%, no sharp cut-off; inactive = mostly below about 14%; note: read at 38.3 µM for the half of the compounds with a filed dose; 0% is about no effect
Pf growth 48h = P. falciparum growth inhibition at 48 hours (one generation); P. falciparum luciferase growth in erythrocytes, 48 h; Potency, µM (titrated, usually from 28.7 µM), inactives show at the highest dose activity change, negative = inhibition, usual class: inhibitors; 310,000 compounds, 5.9% hits; AID 504832; note: potency is the fitted concentration of half-maximal effect; % is set by controls: 0 for no effect and ±100 for the full control effect
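First compound was added to culture medium, then infected red cells at 0.1% parasitemia and 2% hematocrit (final). After incubation at 37 C under 5% CO2, luciferase detection reagent was dispensed and light output recorded.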
Pf growth 96h = P. falciparum growth inhibition at 96 hours | P. falciparum luciferase reporter growth, 96 h | Potency, µM (doses to about 28.7 µM), without a hit: at the highest dose activity change, negative = inhibition, usual class: inhibitors | 320,000 compounds, 6.9% hits | AID 504834; note: potency is the fitted concentration of half-maximal effect; % is set by controls: 0 for no effect and ±100 for the full control effect
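Infected RBCs, 2% Hct / 0.05% parasitemia final; luciferase-reporter P. falciparum; cpd 96 h, 37 C, 5% CO2; luciferase detection reagent; luminescence.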
LmPK inh = blocks Leishmania mexicana pyruvate kinase activity; Q27686; 290,000 compounds, 0.37% hits; AID 1721; purified LmPK, Kinase-Glo ATP luminescence, 1 h; Potency, µM (series often up to 57.5 µM), for the others: at the highest dose activity change, negative = inhibition, actives largely listed as inhibitors; note: potency is the fitted concentration of half-maximal effect; % is set by controls: 0 for no effect and ±100 for the full control effect
Target sequence (Q27686 whole entry, looked up): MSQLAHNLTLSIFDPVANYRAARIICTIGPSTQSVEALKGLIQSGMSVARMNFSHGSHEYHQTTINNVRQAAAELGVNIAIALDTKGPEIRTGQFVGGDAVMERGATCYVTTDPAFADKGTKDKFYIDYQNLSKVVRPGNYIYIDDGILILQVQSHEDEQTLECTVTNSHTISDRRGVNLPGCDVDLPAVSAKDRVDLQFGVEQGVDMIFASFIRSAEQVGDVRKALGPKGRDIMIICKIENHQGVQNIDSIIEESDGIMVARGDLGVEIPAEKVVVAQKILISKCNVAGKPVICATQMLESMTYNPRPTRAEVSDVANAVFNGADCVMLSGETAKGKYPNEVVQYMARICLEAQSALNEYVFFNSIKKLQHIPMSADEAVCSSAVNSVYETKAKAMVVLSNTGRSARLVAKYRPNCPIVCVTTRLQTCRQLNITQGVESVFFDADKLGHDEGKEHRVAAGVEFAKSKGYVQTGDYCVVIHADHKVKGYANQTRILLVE
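0.1 nM LmPK, 0.5 mM PEP, 0.1 mM ADP; 50 mM imidazole pH 7.2, 7 mM MgCl2, 50 mM KCl; 1 h RT. Kinase-Glo luminescence readout, normalized to no-enzyme (full inhibition) and uninhibited wells.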
An asterisk follows results filed as active; ? = inconclusive; nt = no result shown; [ ] = dose if it differs, or a comment. Unless noted, calls come from the whole dose curve; as a rule, active = well fitted inhibition curve with a large enough effect; inconclusive = small, poorly fitted or top-dose-only effect, or another doubt; inactive = no such curve, though single readings can be large or run the other way.

SMILES | Shiga toxin inh | CHX counter | Pf growth 48h | Pf growth 96h | LmPK inh
COc1cc(CN(CCc2c(C)[nH]c3ccc(C)cc23)C(=S)NC(C)(C)C)cc(OC)c1OC | -21 | -4 | ? | 2.6µM* | 1%
COc1cccc(OC)c1NC(=O)CN1CCC(NC(=O)c2cccc(F)c2)CC1 | -5 | -4 | -2% | ? | -3%
COc1ccc(-c2nc(=S)[nH][nH]2)cc1OC | 16 | -2 | 9% | 14% | 0%
CCCNC(=O)c1ccc(N2CCC3(CC2)CC(c2ccccc2)=NO3)c(NC(=O)c2ccc(Br)cc2)c1 | -4 | -2 | ? | 1.9µM* | 4%
COc1ccc2nc(C)cc(N3CCN(S(=O)(=O)c4ccccc4F)CC3)c2c1 | nt | nt | ? | 9.3µM* | nt
CC(C)NC(=S)N/N=C/c1sc(N2CCCCC2)nc1-c1cccs1 | -11 | 8 | 0% | 0.83µM* | 1%
Cc1ccc(C(=O)Cn2cnc3ccccc3c2=O)cc1 | 76* | 30* | 198% | -14% | 0%
COc1ccc(-n2nc(C(=O)O)c3csc(N)c3c2=O)cc1 | -4 | -8 | nt | nt | nt
CC1CN2C(c3ccc([N+](=O)[O-])cc3)=CSC2=N1 (stereo not given) | nt | -3 | 10% | -23% | -1%
Cc1nc2ccccc2nc1N1CCOCC1 | 11 | -1 | nt | 19% | -3%
CCc1ccc(C(=O)CSc2n[nH]c(C)n2)cc1 | 111* | 44* | 25% | -26% | 3%
c1ccc(-c2nc(NC3CC3)nc(-n3ccnc3)n2)cc1 | 12 | 1 | 13µM* | -3% | 2%
CC1(C)CC(=O)C2=C(C1)Nc1ccccc1NC2c1cc(Cl)ccc1O (stereo not given) | 2 | 7 | 13% | ? | 3%
C/C(=N\NC(=O)c1c(Cl)c(C)nn1C)c1ccc(NC(=O)c2ccncc2)cc1 | 26 | 12* | ? | ? | 1%
COc1ccc([N+](=O)[O-])cc1NCc1ccccc1C | 15 | -3 | ? | -3% | 1%
CC(C)c1ccc(NC(=S)NNC(=O)c2cccnc2)cc1 | 19 | 13 | 30% | 41% | -1%
COc1ccccc1C(=O)Nc1ccnn1C1CCN(CC2CC=CCC2)CC1 (stereo not given) | -12 | -2 | 19% | ? | 0%
O=C(NCc1ccc(F)cc1)C(=O)NCC1OCCCN1S(=O)(=O)c1cccs1 (stereo not given) | -4 | -4 | -11% | -3% | -4%
Cc1ccc(S(=O)(=O)NC(=O)Nc2c(C)n(C)n(-c3ccccc3)c2=O)cc1 | -4 | -4 | 10% | 12µM* | 4%
COc1ccc(CC(=O)N(Cc2ccccc2)c2ccc(C)cc2)cc1S(=O)(=O)N1CCOCC1 | nt | nt | ? | 13µM* | nt
c1ccc2c(c1)[nH]c1c(N3CCC4(CC3)OCCO4)ncnc12 | -6 | -3 | nt | ? | 5%
Cc1ccc(N2CC(C(=O)Nc3nnc(SCCN4CCOCC4)s3)CC2=O)cc1 (stereo not given) | 18 | -3 | -27% | ? | 2%
COc1ccc(NC(=O)C2Cc3ccccc3C(=O)O2)cc1 (stereo not given) | 26 | 12* | 44% | 87% | 5%
O=C(N/N=C/c1c(O)n(Cc2ccc(F)cc2)c(=O)[nH]c1=O)c1ccccc1 | 89* | 29* | 25% | ? | 6%
O=C(Cc1ccc(Cl)cc1)Nc1ccc(S(=O)(=O)Nc2cnc3ccccc3n2)cc1 | 1 | -5 | 0% | 19% | 1%
SMILES | Shiga toxin inh | CHX counter | Pf growth 48h | Pf growth 96h | LmPK inh
COc1cccc(NC(=O)c2ccccc2-c2nc(-c3ccccc3)no2)c1 | 28 | 19* | -13% | 5% | -3%
Cc1ccc(-n2c(C)cc(C(=O)CSc3nncs3)c2C)cc1 | 105* | 45* | 140% | 8% | -8%
Cc1cccc(N=c2oc3cc(O)ccc3cc2C(N)=O)c1 | 39* | 27* | 23% | 2% | 3%
O=C(NNS(=O)(=O)c1ccccc1F)c1sccc1-n1cccc1 | 8 | 9 | 10% | -14% | 0%
Cc1cn(C2CC(OC(=O)C(C)C)C(CO)O2)c(=O)[nH]c1=O (stereo not given) | nt | nt | 2% | -10% | nt
Cc1ccccc1NC(=O)CN1CCN(C(=O)c2ccco2)CC1 | -10 | 1 | ? | 1% | -4%
Cc1c(C(=O)OCC(C)C)[nH]c2c1C(=O)CC(c1ccco1)C2 (stereo not given) | 18 | 10 | 12µM* | 0% | -1%
O=C(NCc1ccco1)C1CCCN1C(=O)Nc1ccccc1Cl (stereo not given) | 7 | 5 | 13% | 14% | 2%
C/C(=N/O)c1ccccn1 | -6 | 6 | ? | 0% | 4%
Cn1c(NCc2ccccc2)nc2c1c(=O)n(Cc1ccc(Br)cc1)c(=O)n2C | -12 | 1 | ? | 77% | 0%
CSC(=NC#N)N1CCN(C(=NC#N)SC)CC1 | 31 | 5 | 9.3µM* | 2% | 3%
Cn1nnnc1SCCNCc1ccccc1OCc1ccc(Cl)cc1Cl | 6 | -3 | nt | nt | nt
c1ccc(C2Oc3ccccc3C3CC(c4cccs4)=NN32)cc1 (stereo not given) | 105* | 56* | 47% | 6% | 0%
CC/C(=N\NC(=O)c1c[nH]c2ccccc12)c1cccs1 | 61* | 62* | ? | 13µM* | -1%
CC(C)c1nnc(NC(=O)CCC(=O)NCC2CCCO2)s1 (stereo not given) | 16 | -2 | 3% | 2.1µM* | -5%
O=C(Nc1ccc(C(=O)O)cc1)/C(=C/c1ccc2c(c1)OCO2)NC(=O)c1cccc(Br)c1 | 2 | -2 | -2% | ? | 3%
O=C(N/C(=C\c1ccco1)C(=O)N1CCOCC1)c1ccc([N+](=O)[O-])cc1 | -1 | 1 | 15% | 4.7µM* | 0%
NC(=O)c1ccccc1NC(=O)CSC1=NCCS1 | 14 | 11* | 0% | ? | 2%
CC(=O)Nc1cc2c3c(c1)CC(=O)N3CCC2 | 6 | 10 | 27% | 17% | -3%
COc1ccc(C(=O)Nc2ccccc2C(=O)N/N=C/c2ccco2)cc1 | 55* | 41* | 82% | 31% | 25µM*
O=C(Nc1cccnc1)c1cc(-c2ccc(Cl)c(Cl)c2)on1 | 47* | 21* | 78% | ? | 2%
COCCN(Cc1cc2cc(C)ccc2nc1Cl)C(=O)Nc1ccccc1OC | -23 | -2 | ? | 0% | -5%
Cc1c(CNC(=O)C2CC2)c(-n2cccc2)n(Cc2ccccc2)c1C | 8 | 0 | 25% | 55% | -1%
O=C(C/C=N\OCc1ccc([N+](=O)[O-])cc1)Nc1ccc(Cl)cc1 | 56 | 17 | -3% | -12% | 0%
Cc1ccccc1NC(=S)N1CCN(c2ccccc2Cl)CC1 | -10 | 1 | 343% | 18% | 4%
CN(C)c1ccc(N=Cc2nc(-c3ccccc3)oc2OC(=O)c2ccccc2)cc1 | 34* | 34* | 166% | 157% | -1%
